tim10-1 inh – tim10-1 yeast growth inhibition. S. cerevisiae tim10-1 ts strain growth, BacTiter-Glo, 24 h. inhibition, % at 20 µM. 330,000 compounds, 2.2% hits. AID 463190;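 active = inhibition of at least 40%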;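 also: mutant grown at 25 °C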
NLRP3 yeast inh – NALP3 inhibition in yeast; Yeast reconstituted NLRP3/ASC/caspase-1, beta-gal luminescence, 24 h; inhibition, % at 10 µM; 330,000 compounds, 0.39% hits; AID 2825;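 active = inhibition of 50% or more; inactive = inhibition below 50%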
TIM10 inh – TIM10 yeast growth inhibition; S. cerevisiae TIM10 strain growth, BacTiter-Glo luminescence, 24 h; inhibition, % at 10 µM; 330,000 compounds, 1.4% hits; AID 463195;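 active = inhibition of 40% or more at the single tested concentration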;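 also: wild-type TIM10 isogenic control strain grown at permissive 25 °C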
PfHsp90 set2 – growth inhibition of yeast expressing Plasmodium Hsp90. inhibition, % at 9.4 µM. 310,000 compounds, 0.32% hits. S. cerevisiae expressing PfHsp90, BacTiter-Glo ATP, 48 h; yeast lacking PDR1 and PDR3 efflux regulators. AID 504621;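 active = every replicate shows inhibition above about 80%, whatever the replicate mean, limit read from the data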
tim23-1 inh – growth inhibitors of tim23-1 mutant yeast; S. cerevisiae tim23-1 growth, BacTiter-Glo luminescence, 24 h; inhibition, % at 20 µM; 330,000 compounds, 1.3% hits;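 active = growth inhibition of the mutant yeast at or above 50%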;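 also: temperature-sensitive mutant grown at 25 °C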
tim10-1 conf – tim10-1 yeast growth inhibition, confirmed; shares compounds with tim10-1 inh; S. cerevisiae tim10-1 ts strain growth, BacTiter-Glo, 24 h; inhibition, % at 20 µM; 7,400 compounds, 56% hits; AID 463213;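 active = inhibition of yeast growth at or above a set limit in either of two repeat tests at 20 µM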;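 also: tim10-1 mutant grown at permissive 25 °C to find synthetic lethal compounds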
tim10 confirm – confirmation of TIM10 yeast growth inhibitors; 4,600 compounds, 63% hits; S. cerevisiae tim10 strain growth, BacTiter-Glo luminescence, 24 h; shares compounds with TIM10 inh; inhibition, % at 10 µM;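 active = inhibition of yeast growth at or above a set limit in either of two replicates at 10 µM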; also: this counterscreen used the strain with wild-type TIM10
Each line names hits and unclear results; the compound was inactive in the other large screens (follow-up assays come after a bar, where shown). Compounds with a hit are over-represented: about 3.7% of the library has one in this group of screens.

CCCCCc1nnc(NC(=O)c2cccc(S(=O)(=O)N3CCOCC3)c2)s1	none (no result: PfHsp90 set2)
COc1ccc(C2=NN(C(=O)CSc3nnc(-c4ccccc4F)o3)C(c3ccco3)C2)cc1 (centres undefined)	tim10-1 inh 47.5 | tim10-1 conf 37.5
O=c1cc(-c2ccccc2)[nH]n1-c1ccc([N+](=O)[O-])cc1	tim10-1 inh 43 | tim10-1 conf inactive
O=C(OCc1ccc(Cl)cc1Cl)c1ccncc1	none
CC(=O)Oc1c(-c2ccco2)oc2ccccc2c1=O	tim10-1 inh 53.3, TIM10 inh 62.1 | tim10-1 conf 49.1 | tim10 confirm 61.2
CCc1ccc2c(CN3CCN(S(=O)(=O)c4cccs4)CC3)cc(=O)oc2c1	tim10-1 inh 41 | tim10-1 conf inactive
COc1ccccc1C/C(N)=N/OC(=O)COc1ccc(C)cc1C	tim10-1 inh 48, TIM10 inh 43 | tim10-1 conf 42 | tim10 confirm 35
COc1ccccc1N=Cc1nc(-c2ccccc2)oc1OC(C)=O	tim10-1 inh 52 | tim10-1 conf inactive
Cc1cc2nc(C)c3c(n2n1)CCC3	none
CC(C(=O)C12CC3CC(CC(C3)C1)C2)N1CCOCC1 (centres undefined)	none
CC[C@@H]1CC=C[C@H]2[C@H]1C(=O)N(Cc1ccccc1)[C@H]2c1ccc(C(F)(F)F)cc1	none
CCc1ccc(CNC(=O)c2ccc3nc(C4CCCCC4)oc3c2)nc1	none (no result: PfHsp90 set2)
O=C(c1cc(-c2ccco2)on1)N1CCN(C(c2ccccc2)c2ccccc2)CC1	tim10-1 inh 61.7, TIM10 inh 67.2 | tim10-1 conf 62.3 | tim10 confirm 58.5
Cc1ccccc1C(=O)O/N=C(\N)c1cccc([N+](=O)[O-])c1	tim10-1 inh 68, TIM10 inh 50 | tim10-1 conf 74 | tim10 confirm 48
COc1ccc(NC(=O)COc2ccccc2Cc2ccccc2)cc1S(=O)(=O)N1CCOCC1	none (no result: PfHsp90 set2)
Cc1ccccc1OCC(=O)Nc1ccc(Cc2ccncc2)cc1	tim10-1 inh 42, TIM10 inh 41 | tim10-1 conf 40 | tim10 confirm inactive
CC(=O)c1ccc(NC(=O)C2=CC(c3ccco3)=NS(=O)(=O)N2C)cc1	none
Fc1cccc(CSc2ccc3nnc(-c4ccccn4)n3n2)c1	none (no result: PfHsp90 set2)
COc1cccc(-c2nn3c(-c4ccco4)nnc3s2)c1	tim10-1 inh 52.0, TIM10 inh 46.5 | tim10-1 conf 54.7 | tim10 confirm inactive
COC(C[C@H](O)C[C@@H](O)COCc1ccccc1)OC	none
N/C(=N\OC(=O)CC1CCCCC1)c1ccc(Cl)cc1	tim10-1 inh 42.2, TIM10 inh 44.0 (no result: PfHsp90 set2) | tim10-1 conf 56.8 | tim10 confirm 34.3
O=S(=O)(c1ccc2c(c1)OCCO2)N1CCC(n2cnc3cc(F)ccc32)CC1	none
CCC(=NCc1ccco1)c1c(C(F)(F)F)[nH]n(-c2nc3ccccc3s2)c1=O	tim10-1 inh 65, TIM10 inh 44 | tim10-1 conf 63 | tim10 confirm 41
CN(Cc1ccon1)C(=O)C1CCN(C2CCN(CCCc3ccccc3)CC2)CC1	none
CC(CNC(=O)c1cc(COc2c(F)cccc2F)on1)Oc1cccnc1 (centres undefined)	none
COc1ccc(CCNC(=S)NC(=O)c2cccc(Cl)c2)cc1OC	tim10-1 inh 48, TIM10 inh 40 (no result: PfHsp90 set2) | tim10-1 conf 30 | tim10 confirm 41
O=C(Nc1ccccc1)Nc1ccc(S(=O)(=O)N2CCCCC2)cc1	tim10-1 inh 43, TIM10 inh 51 | tim10-1 conf 32 | tim10 confirm inactive
COc1ccc(C(=O)/C=C/c2ccc(OC3CSC3)cc2)cc1OC	tim10-1 inh 42, TIM10 inh 42 | tim10-1 conf inactive | tim10 confirm inactive
CCCCn1c(N)c(N(CCOC)C(=O)c2cc(S(=O)(=O)N3CCCCC3)ccc2Cl)c(=O)[nH]c1=O	none
Cc1ccc2c(C)c(C(=O)N3CCCC(C(N)=O)C3)oc2c1C (centres undefined)	none
C=CCc1c(C)nc(-c2ccccc2)nc1Nc1ccccc1O	tim10-1 inh 47, TIM10 inh 63 | tim10-1 conf 54 | tim10 confirm 54
O=C(COc1cccc(C(F)(F)F)c1)Nc1ccc(S(=O)(=O)N2CCCC2)cc1	tim10-1 inh 50, TIM10 inh 68 | tim10-1 conf 53 | tim10 confirm 51
O=C(Nc1cccc(S(=O)(=O)NC2=NCCCCC2)c1)c1ccc(Cl)cc1	none
Cc1ccc(S(=O)(=O)N2CCCCC2)cc1NC(=O)c1ccc(Br)o1	none (no result: PfHsp90 set2)
CCOC(=O)/C=C/C(=O)Nc1ccc(S(=O)(=O)N2CCc3ccccc32)cc1	none
CCOC(=O)c1cnc2c(ccc3ccccc32)c1NCCCN(C)C	tim10-1 inh 49.5, TIM10 inh 80.8 | tim10-1 conf 64.9 | tim10 confirm 79.8
O=C(Nc1ccccc1F)c1ccc([N+](=O)[O-])s1	tim10-1 inh 45, TIM10 inh 56 | tim10-1 conf 59 | tim10 confirm 64
CC(=O)N1c2ccc(S(=O)(=O)N3CCCC3)cc2CC1C(=O)Nc1cc(C)cc(C)c1 (centres undefined)	none
O=C(O)C1=C(C(=O)O)C2C=CC1C2	none (no result: tim10-1 inh, NLRP3 yeast inh, TIM10 inh, tim23-1 inh)
ClC(CCN1CCN(Cc2ccccc2)CC1)c1ccccc1 (centres undefined)	none
O=C1N[C@H](C(=O)O)CS1	none (no result: PfHsp90 set2)
Cc1cccc(C)c1NC(=S)Nc1ccc(Cl)c(Cl)c1	tim10-1 inh 47, TIM10 inh 52 | tim10-1 conf 38 | tim10 confirm 48
COc1ccc(CC2(CO)COc3ccccc3C2=O)cc1 (centres undefined)	none
C=C1CCC[C@]2(C)C[C@H]3OC(=O)C(CN4CC(C)OC(C)C4)[C@H]3C[C@@H]12 (some centres undefined)	tim10-1 inh 42, TIM10 inh 40 | tim10-1 conf 31 | tim10 confirm 37
O=c1[nH][nH]c(-c2ccccc2)c1C=Nc1ccc(OC(F)(F)F)cc1	tim10-1 inh 42.3, TIM10 inh 41.0 (no result: PfHsp90 set2) | tim10-1 conf 37.3 | tim10 confirm 36.7
COc1ccccc1-c1cc(C(F)(F)F)nc(S(=O)(=O)CCCC(=O)N2CCCCC2C)n1 (centres undefined)	tim10-1 inh 42, TIM10 inh 41 | tim10-1 conf inactive | tim10 confirm inactive
